TRPM1 prom inh: reduces MITF-dependent TRPM1 promoter luciferase signal; 330,000 compounds, 0.83% hits; AID 488899; inhibition, % at 12.5 µM; SK-MEL-5 TRPM1 promoter luciferase, 24 h;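 active means mean inhibition across replicates of 60% or more, whatever share of single replicates reaches that level; inconclusive means some that reach 60%, reason not given; inactive means mean inhibition across replicates below 60%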
Shn3 inh set2: inhibitors of Schnurri-3 3'UTR reporter in osteoblasts. Clone20 osteoblast Shn3 3'UTR firefly luciferase, 24 h. inhibition, % at 12.5 µM. 360,000 compounds, 0.52% hits;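 active means mean inhibition of at least 75% with every replicate also reaching 75%; inconclusive means mean inhibition at least 75% but some replicate below; inactive means mean inhibition below 75%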
Peg3 prom inh: inhibitors of Peg3 promoter; 360,000 compounds, 1.7% hits; HeLa PEG-Prom luciferase reporter, luminescence, overnight; inhibition, % at 20 µM;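 active means inhibition of at least 50% at 20 µM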
TWEAK Fn14 block: blocks TWEAK-Fn14 interaction in a reporter cell assay; TWEAK-stimulated Fn14 reporter cells, luciferase luminescence, 8 h; inhibition, % at 10 µM; 360,000 compounds, 2% hits; AID 1159606; in the data active means inhibition above about 50%
EBV LMP1 NFkB: inhibitors of Epstein-Barr LMP1-induced NF-kappaB reporter; LMP1-induced NF-kappaB luciferase reporter cells, luminescence; inhibition, % at 12.5 µM; 350,000 compounds, 0.69% hits; in the data active means inhibition above about 41%; inconclusive means no clear call, values can overlap the other calls
TROY signal inh: inhibitors of TROY-dependent NF-kB signaling; 360,000 compounds, 0.98% hits; Q293 LMP1-TROYcd NF-kB luciferase reporter, 4 h; AID 1347056; inhibition, % at 10 µM;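 active means compounds whose plate-normalised and pattern-corrected inhibition of the luciferase reporter signal at the single screening dose is 50% or more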
Each line names hits and unclear results; the compound was inactive in the other large screens. Hits are enriched below; roughly 4.1% of the tested compounds scored in any of these assays.

COc1cc2c(cc1OC)C(c1ccc(-c3ccccc3Cl)o1)=NCC2	EBV LMP1 NFkB 51
Cc1cc2c(cc1C)C(c1ccccc1OC(C)C)CC(=O)N2 (configuration not stated)	none
O=C(CCN1C(=O)c2cccc3cccc(c23)C1=O)Nc1ccon1	none
CCOC(=O)C1(Cc2ccc(OC)cc2)CCN(C(=O)c2cc(C)nn2C)CC1	none
N#CCSc1nnc(-c2sc3ccccc3c2Cl)o1	none
Cc1ccc(C)c(N2CCN(C(=O)c3cc4c(C)nc5ccccc5c4o3)CC2)c1	TROY signal inh 52
COC(=O)c1nn(-c2ccccc2)c(Sc2ccc(Br)cc2)c1/C=N/O	none
Cc1cc(N=Cc2c(O)ccc3ccccc23)no1	none
COc1cccc(C=NNC(=O)c2ccncc2)c1O	none
O=C(N/N=C/c1cc(Cl)cc([N+](=O)[O-])c1O)NC12CC3CC(CC(C3)C1)C2	TWEAK Fn14 block 66
CC1COCC(C)N1C1=C(Cl)C(=O)c2ccccc2C1=O (configuration not stated)	TRPM1 prom inh 96, Shn3 inh set2 96, Peg3 prom inh 100
O=C(OCn1ncc(Br)c(Br)c1=O)c1ccc(F)cc1	TRPM1 prom inh 85.2, Shn3 inh set2 98.0, Peg3 prom inh 108.9, TWEAK Fn14 block 102.3, EBV LMP1 NFkB inconclusive, TROY signal inh 83.4
COC(=O)C1=C(C)N(Cc2ccccc2)C(=NCC(C)C)N[C@H]1c1cccc(F)c1	Peg3 prom inh 83
CCOc1ccc(N(CC(=O)Nc2ccccc2OCC)S(=O)(=O)c2c(C)noc2C)cc1	TRPM1 prom inh 65
COCCNC(=O)c1cc(-c2ccncc2)nc2ccc(S(=O)(=O)N3CCOCC3)cc12	TROY signal inh 64
N/C(=N\OC(=O)c1cccc2ccccc12)c1ccccn1	Peg3 prom inh 83
O=C1C=CC(=O)N1c1cccc(-c2ccccc2)c1	Peg3 prom inh 108.5
CN(C)CCCN(C(=O)CCOc1ccccc1)c1nc2ccc(F)cc2s1	Peg3 prom inh 72, TWEAK Fn14 block 61
COC(=O)c1cn[nH]c1NC(=S)Nc1ccc(Cl)c(Cl)c1	TWEAK Fn14 block 69, TROY signal inh 73
CCOn1c(=O)c(C)[n+]([O-])c2ccccc21	TWEAK Fn14 block 85.3 (no result: TROY signal inh)
CC1=C(C(=O)OCc2ccc3c(c2)OCO3)C(c2cccc([N+](=O)[O-])c2)NC(=O)N1 (configuration not stated)	TWEAK Fn14 block 75
COc1ccc(C)cc1Nc1nc(N)c2ccccc2n1	none
CCc1ccc(OCC(=O)Nc2ccc(-c3cc4ccccc4oc3=O)c(OC)c2)cc1	TWEAK Fn14 block 72.8
O=C(CN1C2CCCC1CC(NC(=O)c1ccccc1)C2)Nc1ccccc1C(F)(F)F (configuration not stated)	TROY signal inh 51
O=C(Nc1ccc(C(F)(F)F)cc1)c1cc(S(=O)(=O)NCC2COc3ccccc3O2)ccc1F (configuration not stated)	none
Cc1ccc(-n2ncc3c(N4CCCC4)ncnc32)c(C)c1	none
CC(C)N1CCc2c(sc(NC(=O)c3cc(-c4cccs4)nc4ccccc34)c2C(N)=O)C1	Peg3 prom inh 78
Cc1ccccc1Sc1ncnc2onc(C)c12	none
COc1ccccc1N1C(=O)c2cccnc2C1=O	none
CC(C)CC(=O)Nc1ccc(-c2nc3ccccc3c(=O)o2)cc1	none
CCN(Cc1ccccc1)C(=O)c1nn(-c2ccc(OC)cc2)c(=O)c2c1c1ccccc1n2C	Peg3 prom inh 67.7
O=S(=O)(/N=S1\CC=CCN1S(=O)(=O)c1ccccc1)c1ccccc1 (configuration not stated)	Shn3 inh set2 94
COc1cccc(C(c2nnnn2C(C)(C)C)N2CCN(C/C=C/c3ccccc3)CC2)c1OC (configuration not stated)	none (no result: TRPM1 prom inh, EBV LMP1 NFkB)
CC1=C(C(=O)OCc2ccccc2)C(c2cccc([N+](=O)[O-])c2)NC(=O)N1 (configuration not stated)	none
Cc1ccc(-n2c(Cl)c(Cl)nc(Cl)c2=O)cc1	TRPM1 prom inh 95, Shn3 inh set2 96, Peg3 prom inh 103, TWEAK Fn14 block 102, EBV LMP1 NFkB 72, TROY signal inh 63
CC1CCN(C(=O)c2ccc(S(=O)(=O)Cc3ccccc3F)c([N+](=O)[O-])c2)CC1	TWEAK Fn14 block 63.4
CCNC(=O)C1(C)CCN(C(=O)c2cccc(C(F)(F)F)c2)C1 (configuration not stated)	none (no result: TRPM1 prom inh, EBV LMP1 NFkB)
C/C=C(\C)C(=O)OC1CC(C)(C)C[C@H]2C3=CC[C@@H]4[C@@]5(C)CCC(O[C@@H]6O[C@@H](C(=O)O)[C@@H](O)C(O[C@@H]7OC[C@H](O)[C@@H](O)[C@@H]7O[C@@H]7OC(CO)C(O)[C@@H](O)[C@@H]7O)C6O[C@@H]6OC(CO)C(O)C(O)C6O)[C@@](C)(CO)[C@@H]5CC[C@]4(C)[C@]3(C)CC(O)[C@@]12CO (some centres not stated)	Peg3 prom inh 59.5
O=C(Nc1cccc(NC(=O)c2cccs2)c1)c1ccc([N+](=O)[O-])o1	TRPM1 prom inh 98, Peg3 prom inh 55
Cc1ccc(Nc2c(-c3ccccn3)nc3cc(C)ccn23)cc1	TRPM1 prom inh 64, Shn3 inh set2 95, EBV LMP1 NFkB inconclusive
NNC(=O)c1cc2cc3ccccc3nc2s1	none
CC(=O)N[C@@H](C)c1nc2ccccc2n1CCCN1CCN(c2nc(-c3ccc(C)cc3)cs2)CC1	none
CC(=O)Nc1cc(-c2cccc(C(=O)N(C)C)c2)cn2c(-c3cccc(C(F)(F)F)c3)cnc12	none (no result: TRPM1 prom inh, EBV LMP1 NFkB)
O=C(CN(c1ccc(Cl)cc1)S(=O)(=O)c1ccc(Cl)c([N+](=O)[O-])c1)NCCc1ccc(F)cc1	TRPM1 prom inh 70, Peg3 prom inh 95
CCC1(c2ccccc2)NC(=O)N(CC(=O)NC2(C#N)CCCCC2)C1=O (configuration not stated)	none
CC1(C)Cc2nc3oc4c(=O)n(CC(=O)Nc5ccccc5)cnc4c3cc2CO1	none
COc1ccc(-c2noc(N3CCC(C(=O)NC(C)c4ccccc4)CC3)n2)cc1 (configuration not stated)	none (no result: TRPM1 prom inh)
O=C(Nc1nc2c(s1)CCCC2)c1cccs1	TWEAK Fn14 block 57.2
O=C(Nc1nc(-c2ccccc2)cs1)C1CCCN(S(=O)(=O)c2ccccc2)C1 (configuration not stated)	TWEAK Fn14 block 88.0
CC(=O)C(Cc1ccccc1)NC(=O)COC(=O)c1cc(S(=O)(=O)N2CCOCC2)ccc1F (configuration not stated)	none (no result: TRPM1 prom inh)
N#CCSc1nc2sc3c(c2c(=O)n1C1CCCCC1)CCCC3	TWEAK Fn14 block 58.4
Cc1cc(Nc2ccc3c(c2)OCCO3)c2cc(Cl)ccc2n1	none
CC(=O)Nc1ccc(CNc2nc(NCC3CC3)nc3ccsc23)cc1	none (no result: TRPM1 prom inh, EBV LMP1 NFkB)
CCc1ccc(C(O)c2ncc(-c3cccc(F)c3)[nH]2)cc1 (configuration not stated)	none (no result: TRPM1 prom inh, EBV LMP1 NFkB)
COC(=O)N1C(=O)[C@](c2ccccc2)(C2CCCCC2)N1C(=O)OC	TWEAK Fn14 block 51
CCN(CC)S(=O)(=O)c1cc(NC(=O)C(=O)c2c(-c3ccccc3)cc3ccccn23)ccc1C	TWEAK Fn14 block 62
C=C1CCC[C@]2(C)C[C@H]3OC(=O)C(CN4CCCCC4CO)[C@H]3CC12 (some centres not stated)	TRPM1 prom inh 79, Peg3 prom inh 62, TWEAK Fn14 block 51, EBV LMP1 NFkB 91
Cc1ccc(S(=O)(=O)N2[C@@H](c3ccc(Cl)cc3)C(C(=O)O)=CC[C@H]2c2ccc(Cl)c(Cl)c2)cc1	TROY signal inh 63
N#CCCN(C(=O)CCl)c1cccc(Cl)c1	Peg3 prom inh 53.8, EBV LMP1 NFkB 45.2
CCCOc1ccc(CSC(CC(=O)O)C(=O)O)cc1 (configuration not stated)	none
O=c1c2c3nc4ccccc4nc3n(-c3ccc4c(c3)OCCO4)c2ncn1C1CCCC1	TRPM1 prom inh 82, Peg3 prom inh 59
O=C(Nc1ccccc1Cc1ccccc1)c1ccccc1NS(=O)(=O)c1ccc(Cl)s1	TWEAK Fn14 block 58, TROY signal inh 68

Screening data deposited in PubChem BioAssay by several laboratories.
